PubChem BioAssay AID2405 (Southern Research Specialized Biocontainment Screening …, 2010)
Calls of active or inactive are those of the source. The rule behind the calls is not given here.

test: RSV cytopathic effect inhibition in HEp-2 – cell-based, probe candidates (AID 2405); conditions: HEp-2 cells, active compounds read high; at 100 µM unless noted

Maximum inhibition, inactive:
O=C(CSc1nc2ccccc2c(=O)n1-c1ccc(F)cc1)Nc1ccc2c(c1)OCCO2 15% [at 50 µM], COc1ccc(-c2csc(NC(=O)c3ccccc3Cl)n2)cc1 2.47% [at 12.5 µM], COc1ccc(-c2csc(N(C(=O)c3ccccc3Cl)C(C)C)n2)cc1 6.99% [at 25 µM], COc1ccc(Cn2nc(C)cc2OC(=O)c2c(F)ccc(C)c2F)cc1 1.16% [at 50 µM], O=C(CSc1nc2ccccc2c(=O)n1-c1ccc(F)cc1)Nc1cccc2ccccc12 16.6%, CCOC(=O)C1(Cc2ccccc2C(F)(F)F)CCN(C2CCN(C(C)C)CC2)CC1 0.09% [at 0.2 µM], CC1CC(C)CN(CCCNC(=O)c2cc3c(s2)-c2ccccc2OC3)C1 (stereo not drawn) 1.49% [at 25 µM], COc1ccc(-c2csc(N(CCCN(C)C)C(=O)c3ccccc3F)n2)cc1 5.17%, O=C(CSc1nc2cccc(F)c2c(=O)n1-c1ccccc1)Nc1ccc2c(c1)CCC2 20.4%, OC1c2c(F)cccc2N=C2CCCCCN21 (stereo not drawn) 1.87% [at 12.5 µM], O=C(CSc1nc2ccccc2c(=O)n1-c1ccccc1)Nc1ccc2c(c1)CCC2 18.8% [at 12.5 µM], O=c1c2cc(I)ccc2nc2n1CCC2 5.94%, OC1c2cc(Cl)cc(Cl)c2N=C2CCCN21 (stereo not drawn) 4.35%, O=C(CSc1nc2ccccc2c(=O)n1-c1ccc(Cl)c(Cl)c1)Nc1ccc2c(c1)CCC2 5.37%, CC1CCCN(CCCNC(=O)c2cc3c(s2)-c2ccccc2OC3)C1 (stereo not drawn) 3.5% [at 25 µM], COc1ccc(-c2csc(N(CCCN(C)C)C(=O)c3ccccc3Cl)n2)cc1 0.91% [at 6.25 µM], CN(C)CCCN1c2ccc([N+](=O)[O-])cc2CCc2cc([N+](=O)[O-])ccc21 10.2% [at 50 µM], Brc1ccc2c(c1)CN1CCCC1=N2 25.2% [at 50 µM], Cc1ccc2nc3n(c(=O)c2c1)CCC3 2%, COc1cccc2c(=O)n(-c3ccccc3)c(SCC(=O)Nc3ccc4c(c3)CCC4)nc12 21.8%, COc1ccc(-c2csc(N(Cc3ccccc3)C(=O)c3ccccc3Cl)n2)cc1 10.1% [at 25 µM], O=C(Nc1nc(-c2ccc(Cl)cc2)cs1)c1ccc(I)cc1 1.55% [at 25 µM], O=C(Nc1nc(-c2ccc(Cl)cc2)cs1)c1ccccc1Cl 4.1%, COc1cccc(NC(=O)CSc2nc3ccccc3c(=O)n2-c2ccc(F)cc2)c1 48.3%, Cc1ccc2nc(SCC(=O)Nc3ccc4c(c3)CCC4)n(-c3ccccc3)c(=O)c2c1 47.5% [at 12.5 µM], Nc1ccc2nc3n(c(=O)c2c1)CCC3 1.81% [at 12.5 µM], O=c1c2cc([N+](=O)[O-])ccc2nc2n1CCC2 1.3%, COc1ccc(-c2csc(N(C)C(=O)c3ccccc3Cl)n2)cc1 2.66% [at 12.5 µM]
